The values that follow come from ChEMBL document CHEMBL4513216, “Probing the Open Global Health Chemical Diversity Library for Multistage-Active Starting Points for Next-Generation Antimalarials” (ACS Infect Dis, 2020).

Screen size: about 69,000 compounds; about 8,600 (12%) showed an effect of 50% or more. The sample holds strong results, similar compounds and a random draw of the others, so the mix is not that of the screen.

The test system of this assay is Plasmodium berghei. In words: Screen against P. berghei liver stage (PbLuc), transformed with Luciferase, at 10uM. Type of assay: functional, HepG2. As to conditions: tested at 10 uM.
Take `O=C(C1CC1)N1C[C@@H](F)[C@@H](OCc2nc3ccccc3o2)C1`: the INHIBITION was 13.1%.

Turning to `CC[C@H]1N(Cc2ccco2)CCC[C@]12CCC(=O)N2C`, the INHIBITION was found to be 1.34%.

`c1cnnc(N2CCCC(NCc3nc(-c4cccs4)no3)C2)c1` (centres undefined): the INHIBITION is listed as 60.3%.

Take `Cn1ccnc1CN1CCCN(Cc2noc(C3CC3)n2)CC1`: the INHIBITION is 11.2%.

As for `Clc1cccc(-n2cnnn2)c1N1CCCC1`, the INHIBITION is recorded as 11%.

Turning to `O=C(Cc1ccccn1)N1CCC(O)(Cn2ccc3ccncc32)CC1`, the INHIBITION came out at -21.4%.

For `O=C(c1n[nH]c2c1CN(C1CCOC1)CC2)N1CCCC1` (centres undefined), the INHIBITION is listed as 12.4%.

Regarding `CS(=O)(=O)N1CCOCC2(CCN(C(=O)c3ccncc3)CC2)C1`, the INHIBITION came out at 19.5%.

Take `Cc1c(CN2CC[C@@H](N3CCC(O)CC3)[C@H](O)C2)[nH]c2ccc(F)cc12`: the INHIBITION was 66.9%.

Regarding `N#Cc1cn(C2CC2)c(=O)n(CC(O)c2ccc(F)cc2)c1=O` (centres undefined), the INHIBITION was determined as 35.85%.

On to `CCc1ccsc1C(=O)N1CCCN(Cc2cnn(CC)c2)CC1`, for which the INHIBITION came to 58.5%.

As for `COCCNc1cc(-c2ccccc2S(N)(=O)=O)c2cc[nH]c2n1`, the INHIBITION is recorded as 23%.

Regarding `Cc1ccc(NC2CCN(C(=O)CCCn3ccnc3C)CC2)nn1`, the INHIBITION stood at 8.64%.

As to `CCOC(=O)COC1CCN(C(C)=O)CC(=O)N(C)c2ccccc21` (centres undefined), the INHIBITION is given as 22.2%.

As for `CCN(Cc1cccc(C)c1)Cn1nc(C)c2c(C)onc2c1=O`, the INHIBITION was 49.8%.

Consider `O=C(NCC1CCCO1)c1cc(-c2cccnc2)c2cnccc2n1` (centres undefined), for which the INHIBITION is 31.3%.

Take `CN(CC(=O)Nc1ccncc1)CC1CCCN1c1cccnn1` (centres undefined): the INHIBITION is listed as 41.4%.

Consider `Cc1cccc(CN2C(=O)CC[C@@H]3[C@H]2CCN3Cc2cccnc2)n1`, for which the INHIBITION is 31.1%.

Turning to `CC(N)Cc1ccccc1Sc1ccccc1` (centres undefined), the INHIBITION was 24.7%.

For the molecule `CCN1CC2(CC1=O)CN(Cc1cnn(C)c1)CCN(C(=O)N(C)C)C2` (centres undefined), the INHIBITION is given as 20.9%.

For the molecule `COc1ccc(-n2cc3[nH]c(=O)[nH]n3c2=O)cc1`, the INHIBITION was 3.68%.

Take `COC(=O)c1cccc2nc([C@H]3CCN(Cc4ccccc4F)C3)oc12`: the INHIBITION is reported as -61.5%.

For `Cc1n[nH]cc1CNC(=O)CCCc1cccs1`, the INHIBITION is listed as 54.5%.

As to `Cc1nc(C(=O)NC2CCN(CCOc3ccc(Br)cc3)CC2)cs1`, the INHIBITION is given as 85.4%.

As to `CCN1CCn2c(C)cnc2C12CCN(C(=O)NC)CC2`, the INHIBITION is on record as 6.27%.

For the molecule `CCN(CC)S(=O)(=O)N1CCCC1CC(=O)c1cccs1` (centres undefined), the INHIBITION came to -2.74%.

In the case of `Cc1cc(C)n(CC(=O)N2CCCC(c3cc4cccnc4[nH]3)C2)n1` (centres undefined), the INHIBITION is recorded as 30.4%.

Take `c1ccc(O[C@@H]2CO[C@@]3(CCCN(CC4CCOCC4)C3)C2)nc1`: the INHIBITION worked out at 32.2%.

`CN(Cc1cccc(OC(F)(F)F)c1)C(=O)Cc1ccon1`: the INHIBITION worked out at 19.5%.

For `Cc1cc(CNC(=O)Nc2cccc(COCCOC(C)C)c2)no1`, the INHIBITION is listed as 29.5%.

As for `O=S(=O)(c1ccc(Cl)s1)N1CCN(Cc2nc(-c3ccco3)cs2)CC1`, the INHIBITION worked out at 86.6%.

Consider `COc1ccccc1CNc1cnn(CC(F)F)c1`, for which the INHIBITION is listed as 14.5%.

With `Clc1ccccc1C1(c2ccnc(C3CC3)n2)CCNCC1`, the INHIBITION is on record as 44.1%.

Consider `CC(=O)N1CCO[C@@H]2CN(C(=O)c3ccccc3)CC[C@@H]2C1`, for which the INHIBITION is given as 12.1%.

For the molecule `CCN(Cc1nccn1C)C1CCN(c2ccccc2)C1=O` (centres undefined), the INHIBITION is 42.6%.

On to `NC(=O)c1c(-c2ccc(Cl)cc2Cl)csc1NC(=O)CCC(=O)O`, for which the INHIBITION is listed as 44.9%.

With `N#Cc1ccccc1OCCN1CCCCC1Cn1cncn1` (centres undefined), the INHIBITION is recorded as 6.56%.

As to `COC1CCN(c2cc(C(C)C)nc3ccnn23)C1` (centres undefined), the INHIBITION was 7.6%.

For `COc1nc2ccn(CCc3cnccn3)c(=O)c2cc1C#N`, the INHIBITION was determined as 72.6%.

As to `COC(=O)c1cc(C(=O)N2CCCCC2C)n(-c2ccccc2)n1` (centres undefined), the INHIBITION came to 13.4%.

As for `CC(C)N1CCC(C(=O)N(C)CC(=O)c2ccc(O)cc2)CC1`, the INHIBITION stood at 23.6%.

Take `NC(=O)C1CCCN1Cc1cccc(NC(=O)c2cc(Cl)cc(Cl)c2)c1` (centres undefined): the INHIBITION was determined as 68.8%.

Consider `Cc1ccccc1C1(CNC(=O)CCN2C(=O)CCC2=O)CC1`, for which the INHIBITION is reported as 50.3%.

Take `CC(C)N1CCCn2nc(C(=O)NCCc3c[nH]cn3)cc2C1`: the INHIBITION was determined as 18.2%.

As for `CC(O)CN1CCN(Cc2csc(-c3ncccn3)n2)CC1` (centres undefined), the INHIBITION was 60.8%.

Take `O=C(NCc1ccccc1Cn1cncn1)C1CCCCC1`: the INHIBITION is 30.6%.

On to `CC(C)N1CCC(Nc2ccn(Cc3ccccn3)n2)C1=O` (centres undefined), for which the INHIBITION is recorded as 38.7%.

As for `O=C(Nc1ccnc(OC2CCOC2)c1)c1ccc(F)cc1Cl` (centres undefined), the INHIBITION is 17.6%.

Take `Cc1nc(C(C)C)sc1C(C)N(C)C(=O)c1ccc(=O)n(C)c1` (centres undefined): the INHIBITION was determined as 16.1%.

For the molecule `CN1CCOCC2(CCCN(C(=O)c3ccccc3F)C2)C1` (centres undefined), the INHIBITION is on record as 34.6%.

With `Cc1cc(C)c(CNc2nc3ccccc3cc2CO)c(=O)[nH]1`, the INHIBITION was 55.8%.

For the molecule `CCn1ccnc1CN(C)C1CCCN(Cc2ccccc2F)C1` (centres undefined), the INHIBITION was determined as -11.3%.

Turning to `O=C(c1ccoc1)N1CCO[C@]2(CCC[C@@H]2COCc2ccncc2)C1`, the INHIBITION is -6.23%.

In the case of `Cc1c(C2CC2)n[nH]c1NC(=O)C1CCCN(C(=O)NCC(C)C)C1` (centres undefined), the INHIBITION stood at 35.7%.
